For the first experiment, the target named is ARPC4. Briefly: pooled miR-30 sensor sort-seq; sequence = guide strand. Conditions: shRNA.
For TTTGCTACTCCTGACTTCCACT, the sensor-assay potency score (higher = more potent) was -1.07. The sequence TTCATCTCACTGATCTCCTTGT showed a sensor-assay potency score (higher = more potent) of 0.358. In turn, TGTCGTTCCACAACCTGGGAGG came in with a sensor-assay potency score (higher = more potent) of -0.878. Same read-out and setting: the value for TGTTTGTACATCTGCTCTGTGT was -0.895; that for TTGTGTTTGTACATCTGCTCTG was 0.407. The same measure, in the same setting: the value for TTGACTGACAGCTTCATCTCAC was 0.494; that for TTCACAGCAATGCTGACCCGGA was -0.48; that for AAATCTTCTCGATCTCATCAGC was -0.856. The sequence TGTAACAGGAGCTCTTTGCTAC showed a sensor-assay potency score (higher = more potent) of -0.241. The sequence TTTCACAGCAATGCTGACCCGG showed a sensor-assay potency score (higher = more potent) of -0.244. Regarding TGTGTTTGTACATCTGCTCTGT, the sensor-assay potency score (higher = more potent) came to 0.568.

The next experiment addresses ASB15. Described as above. To be noted: shRNA.
Take TTACACAAGATGTCCATCCTGG: the sensor-assay potency score (higher = more potent) amounted to 0.839. The same measure, in the same setting: to TATCTTTGAATAGCTGGTGGTA belongs -0.545; to TTAGCTGAATATCATAACTTGT, -0.69; to TTTATATTTTACATACTCCTGG, -0.0391.

As for TTTCACAGCAATCAGAAGGGGG, the sensor-assay potency score (higher = more potent) was -0.119.

On to TTTTTCATCAGCTTCATCCATT, for which the sensor-assay potency score (higher = more potent) was -0.484. In turn, TATGTATCTTTGAATAGCTGGT registered a sensor-assay potency score (higher = more potent) of -0.171. As to TTTATTACACAAGATGTCCATC, the sensor-assay potency score (higher = more potent) was -0.601. For TGTATCTTTGAATAGCTGGTGG, the sensor-assay potency score (higher = more potent) was -0.176.
Also: reference of the scale not given here.
